Test results from publication PMC7862700, “An all-to-all approach to the identification of sequence-specific readers for epigenetic DNA modifications on cytosine”.

Assays:
Test in all cases: DAPPL (digital affinity profiling via proximity ligation, sequencing); 10 mM Tris-HCl pH 7.5, 50 mM NaCl, 1 mM DTT, 4% glycerol, room temperature, 30 min; GST-TFs on glutathione beads, 16-mer random dsDNA library, 0.1% formaldehyde crosslink after washing; high values mean tight binding
[1] = molecular target: T1, FEV (Homo sapiens, UniProt Q99581 1-238); conditions: protein: recombinant; tags: N-terminal GST; dsDNA, one strand shown
T1 sequence: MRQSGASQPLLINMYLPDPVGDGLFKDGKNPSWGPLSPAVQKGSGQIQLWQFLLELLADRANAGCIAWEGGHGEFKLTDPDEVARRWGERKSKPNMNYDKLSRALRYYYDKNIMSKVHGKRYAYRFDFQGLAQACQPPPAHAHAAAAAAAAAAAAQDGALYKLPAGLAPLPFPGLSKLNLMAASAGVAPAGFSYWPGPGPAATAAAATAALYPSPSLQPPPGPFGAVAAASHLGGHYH
Outline: (§1)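 Pools were built from human transcription factors expressed in yeast as GST fusions, captured on glutathione beads and DNA-barcoded, along with a tag-only sample. Incubation with 200 nmole of a 16-mer random double-stranded DNA library lasted 30 min at room temperature in Tris/NaCl/DTT/glycerol buffer, and was followed by washing, 0.1% formaldehyde crosslinking, proximity ligation, PCR amplification and Illumina NextSeq500 sequencing. Binding signal is the quotient of each hexamer's read frequency for a factor and its frequency for the tag-only sample.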

[2] = molecular target: ETV5 (Homo sapiens, UniProt P41161 1-510); conditions: protein: recombinant; tags: N-terminal GST; dsDNA, one strand shown
Outline: as §1

[3] = molecular target: HSF1 (Homo sapiens, UniProt Q00613 1-529); conditions: protein: recombinant; tags: N-terminal GST; chain copies: 3; dsDNA, one strand shown
Outline: as §1

[4] = molecular target: T2, SPIC (Homo sapiens, UniProt Q8N5J4 1-248); conditions: protein: recombinant; tags: N-terminal GST; dsDNA, one strand shown
T2 sequence: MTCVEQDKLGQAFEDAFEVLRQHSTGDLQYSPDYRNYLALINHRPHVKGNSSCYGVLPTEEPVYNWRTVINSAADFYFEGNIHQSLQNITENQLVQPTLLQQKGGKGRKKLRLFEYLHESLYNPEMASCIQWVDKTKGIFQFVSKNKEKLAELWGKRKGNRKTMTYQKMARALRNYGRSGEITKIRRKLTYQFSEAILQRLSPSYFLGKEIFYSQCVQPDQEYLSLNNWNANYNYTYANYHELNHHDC
Outline: as §1

[5] = molecular target: ELF4 (Homo sapiens, UniProt Q99607 1-663); conditions: protein: recombinant; tags: N-terminal GST; dsDNA, one strand shown
Outline: as §1

[6] = molecular target: T3, ELK4 (Homo sapiens, UniProt P28324-2 1-405); conditions: protein: recombinant; tags: N-terminal GST; dsDNA, one strand shown
T3 sequence: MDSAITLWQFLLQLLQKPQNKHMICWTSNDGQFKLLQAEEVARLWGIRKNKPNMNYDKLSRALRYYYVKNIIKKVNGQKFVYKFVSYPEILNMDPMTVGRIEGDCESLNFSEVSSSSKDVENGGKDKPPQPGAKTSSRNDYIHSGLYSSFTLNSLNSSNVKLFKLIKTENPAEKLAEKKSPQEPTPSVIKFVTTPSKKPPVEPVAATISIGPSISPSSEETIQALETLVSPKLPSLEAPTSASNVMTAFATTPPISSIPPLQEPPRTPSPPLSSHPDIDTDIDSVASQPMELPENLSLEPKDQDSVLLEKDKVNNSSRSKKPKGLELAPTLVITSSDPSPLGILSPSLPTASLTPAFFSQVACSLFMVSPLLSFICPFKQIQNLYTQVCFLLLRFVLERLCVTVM
Outline: as §1

[7] = molecular target: T4, ETV2 (Homo sapiens, UniProt O00321 1-342); conditions: protein: recombinant; tags: N-terminal GST; dsDNA, one strand shown
T4 sequence: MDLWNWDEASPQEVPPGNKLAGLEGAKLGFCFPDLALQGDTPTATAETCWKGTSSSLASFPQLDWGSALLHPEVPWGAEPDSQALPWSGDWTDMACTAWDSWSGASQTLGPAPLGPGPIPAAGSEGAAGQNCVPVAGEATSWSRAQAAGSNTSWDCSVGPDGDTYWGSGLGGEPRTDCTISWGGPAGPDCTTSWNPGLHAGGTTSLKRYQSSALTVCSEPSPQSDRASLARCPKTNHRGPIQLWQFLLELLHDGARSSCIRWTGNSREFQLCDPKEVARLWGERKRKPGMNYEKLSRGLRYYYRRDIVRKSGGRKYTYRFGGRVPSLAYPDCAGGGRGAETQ
Outline: as §1

[8] = molecular target: T5, ELF3 (Homo sapiens, UniProt P78545 1-371); conditions: protein: recombinant; tags: N-terminal GST; dsDNA, one strand shown
T5 sequence: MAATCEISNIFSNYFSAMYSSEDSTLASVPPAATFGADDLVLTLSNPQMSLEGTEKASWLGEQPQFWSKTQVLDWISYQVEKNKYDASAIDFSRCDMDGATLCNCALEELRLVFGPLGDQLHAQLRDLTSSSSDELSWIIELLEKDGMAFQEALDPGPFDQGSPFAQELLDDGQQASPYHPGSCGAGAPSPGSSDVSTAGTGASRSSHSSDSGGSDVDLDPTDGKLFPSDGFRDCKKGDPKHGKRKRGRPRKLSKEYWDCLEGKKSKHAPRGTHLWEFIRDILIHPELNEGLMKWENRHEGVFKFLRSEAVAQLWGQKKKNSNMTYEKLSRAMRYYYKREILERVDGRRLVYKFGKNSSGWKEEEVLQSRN
Outline: as §1

[9] = molecular target: CRX (Homo sapiens, UniProt O43186 1-299); conditions: protein: recombinant; tags: N-terminal GST; dsDNA, one strand shown
Outline: as §1

[10] = molecular target: ETV1 (Homo sapiens, UniProt P50549 1-477); conditions: protein: recombinant; tags: N-terminal GST; dsDNA, one strand shown
Outline: as §1

[11] = molecular target: T6, ERF (Homo sapiens, UniProt P50548 1-548); conditions: protein: recombinant; tags: N-terminal GST; dsDNA, one strand shown
T6 sequence: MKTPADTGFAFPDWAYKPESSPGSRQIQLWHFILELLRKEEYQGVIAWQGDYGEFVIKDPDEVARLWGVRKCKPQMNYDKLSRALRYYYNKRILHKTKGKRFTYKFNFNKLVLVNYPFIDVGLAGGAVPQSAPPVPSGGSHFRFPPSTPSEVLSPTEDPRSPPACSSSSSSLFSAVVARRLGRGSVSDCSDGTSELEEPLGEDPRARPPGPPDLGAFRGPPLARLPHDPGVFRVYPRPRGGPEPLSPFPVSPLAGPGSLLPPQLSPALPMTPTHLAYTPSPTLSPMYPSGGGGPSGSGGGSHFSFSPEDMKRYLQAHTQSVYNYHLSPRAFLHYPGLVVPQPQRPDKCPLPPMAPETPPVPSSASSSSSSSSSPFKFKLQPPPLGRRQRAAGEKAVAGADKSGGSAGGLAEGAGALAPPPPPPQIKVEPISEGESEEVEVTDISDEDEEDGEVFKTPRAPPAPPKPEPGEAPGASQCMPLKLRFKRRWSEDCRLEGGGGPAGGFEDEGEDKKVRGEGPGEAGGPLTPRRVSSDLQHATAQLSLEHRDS
Outline: as §1

[12] = molecular target: T7, ETV3L (Homo sapiens, UniProt Q6ZN32 1-361); conditions: protein: recombinant; tags: N-terminal GST; dsDNA, one strand shown
T7 sequence: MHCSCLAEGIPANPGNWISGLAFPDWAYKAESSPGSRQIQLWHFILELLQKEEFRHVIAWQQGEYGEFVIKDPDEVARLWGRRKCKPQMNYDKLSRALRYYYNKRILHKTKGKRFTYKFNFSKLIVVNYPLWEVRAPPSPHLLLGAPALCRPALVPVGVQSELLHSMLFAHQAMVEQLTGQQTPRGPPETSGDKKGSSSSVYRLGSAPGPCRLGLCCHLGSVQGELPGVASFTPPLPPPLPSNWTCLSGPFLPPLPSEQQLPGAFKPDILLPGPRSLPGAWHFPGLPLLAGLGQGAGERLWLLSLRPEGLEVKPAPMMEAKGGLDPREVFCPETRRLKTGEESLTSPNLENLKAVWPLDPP
Outline: as §1

[13] = molecular target: T8, ETS2 (Homo sapiens, UniProt P15036 1-469); conditions: protein: recombinant; tags: N-terminal GST; dsDNA, one strand shown
T8 sequence: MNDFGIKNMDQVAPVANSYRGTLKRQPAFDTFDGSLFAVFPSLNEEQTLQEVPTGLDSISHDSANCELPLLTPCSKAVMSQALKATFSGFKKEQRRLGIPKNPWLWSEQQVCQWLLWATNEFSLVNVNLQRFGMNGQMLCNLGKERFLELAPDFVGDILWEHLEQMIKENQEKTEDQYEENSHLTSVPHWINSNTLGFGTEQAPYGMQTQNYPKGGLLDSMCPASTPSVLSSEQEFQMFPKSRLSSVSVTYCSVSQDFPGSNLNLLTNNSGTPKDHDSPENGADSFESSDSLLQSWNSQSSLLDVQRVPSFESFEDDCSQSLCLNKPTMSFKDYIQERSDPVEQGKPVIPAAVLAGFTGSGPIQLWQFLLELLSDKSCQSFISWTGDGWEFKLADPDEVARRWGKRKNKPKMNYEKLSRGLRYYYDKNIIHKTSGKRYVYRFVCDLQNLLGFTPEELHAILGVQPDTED
Outline: as §1

[14] = molecular target: T9, SPDEF (Homo sapiens, UniProt O95238 1-335); conditions: protein: recombinant; tags: N-terminal GST; dsDNA, one strand shown
T9 sequence: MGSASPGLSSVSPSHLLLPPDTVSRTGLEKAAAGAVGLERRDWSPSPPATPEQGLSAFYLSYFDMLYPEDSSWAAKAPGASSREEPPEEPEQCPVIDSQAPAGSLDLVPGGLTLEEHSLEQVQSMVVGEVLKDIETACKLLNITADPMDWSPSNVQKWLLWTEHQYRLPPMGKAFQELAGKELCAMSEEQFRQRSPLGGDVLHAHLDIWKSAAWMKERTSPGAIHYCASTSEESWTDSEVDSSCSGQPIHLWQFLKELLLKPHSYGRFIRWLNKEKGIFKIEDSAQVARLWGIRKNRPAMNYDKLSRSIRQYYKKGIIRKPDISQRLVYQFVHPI
Outline: as §1

[15] = molecular target: T10, ETV7 (Homo sapiens, UniProt Q9Y603 1-341); conditions: protein: recombinant; tags: N-terminal GST; dsDNA, one strand shown
T10 sequence: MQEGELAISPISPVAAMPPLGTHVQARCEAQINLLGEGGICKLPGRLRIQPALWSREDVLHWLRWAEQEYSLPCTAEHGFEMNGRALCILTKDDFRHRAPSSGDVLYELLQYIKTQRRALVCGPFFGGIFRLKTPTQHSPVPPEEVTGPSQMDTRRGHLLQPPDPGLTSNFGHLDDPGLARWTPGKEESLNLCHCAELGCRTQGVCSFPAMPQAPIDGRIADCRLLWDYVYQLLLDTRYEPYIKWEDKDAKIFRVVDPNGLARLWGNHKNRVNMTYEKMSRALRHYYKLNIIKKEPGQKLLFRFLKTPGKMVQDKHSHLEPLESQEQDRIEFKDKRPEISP
Outline: as §1

[16] = molecular target: T11, ELF5 (Homo sapiens, UniProt Q9UKW6-2 1-255); conditions: protein: recombinant; tags: N-terminal GST; dsDNA, one strand shown
T11 sequence: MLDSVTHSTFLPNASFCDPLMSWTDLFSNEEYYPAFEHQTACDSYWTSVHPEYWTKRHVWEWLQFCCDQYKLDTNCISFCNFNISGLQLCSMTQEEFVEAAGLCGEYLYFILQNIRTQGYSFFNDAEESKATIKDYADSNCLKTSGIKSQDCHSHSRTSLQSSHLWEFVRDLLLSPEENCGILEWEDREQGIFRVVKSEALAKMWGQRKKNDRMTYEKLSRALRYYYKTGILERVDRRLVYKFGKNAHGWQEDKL
Outline: as §1

[17] = molecular target: T12, ETV3 (Homo sapiens, UniProt P41162-2 1-143); conditions: protein: recombinant; tags: N-terminal GST; dsDNA, one strand shown
T12 sequence: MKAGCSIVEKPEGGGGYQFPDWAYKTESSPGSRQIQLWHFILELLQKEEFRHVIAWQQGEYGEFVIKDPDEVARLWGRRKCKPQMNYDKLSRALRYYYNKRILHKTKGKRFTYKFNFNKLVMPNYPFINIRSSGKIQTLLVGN
Outline: as §1

[18] = molecular target: ETV6 (Homo sapiens, UniProt P41212 1-452); conditions: protein: recombinant; tags: N-terminal GST; dsDNA, one strand shown
Outline: as §1

HSF1, sequence (Q00613 whole entry): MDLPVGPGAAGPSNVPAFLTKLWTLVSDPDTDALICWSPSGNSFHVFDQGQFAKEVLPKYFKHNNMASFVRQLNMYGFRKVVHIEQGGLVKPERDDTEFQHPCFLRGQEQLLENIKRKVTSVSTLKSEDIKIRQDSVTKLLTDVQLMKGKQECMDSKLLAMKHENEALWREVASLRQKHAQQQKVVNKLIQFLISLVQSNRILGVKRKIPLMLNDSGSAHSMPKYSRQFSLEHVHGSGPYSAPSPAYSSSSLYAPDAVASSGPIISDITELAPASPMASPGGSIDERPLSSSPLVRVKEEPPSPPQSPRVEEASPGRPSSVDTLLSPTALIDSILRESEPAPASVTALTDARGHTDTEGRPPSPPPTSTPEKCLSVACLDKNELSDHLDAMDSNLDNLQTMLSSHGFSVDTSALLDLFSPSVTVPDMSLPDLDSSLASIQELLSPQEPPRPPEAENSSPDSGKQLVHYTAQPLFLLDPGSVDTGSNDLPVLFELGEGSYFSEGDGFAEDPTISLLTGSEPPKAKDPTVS
ETV6, sequence (P41212 whole entry): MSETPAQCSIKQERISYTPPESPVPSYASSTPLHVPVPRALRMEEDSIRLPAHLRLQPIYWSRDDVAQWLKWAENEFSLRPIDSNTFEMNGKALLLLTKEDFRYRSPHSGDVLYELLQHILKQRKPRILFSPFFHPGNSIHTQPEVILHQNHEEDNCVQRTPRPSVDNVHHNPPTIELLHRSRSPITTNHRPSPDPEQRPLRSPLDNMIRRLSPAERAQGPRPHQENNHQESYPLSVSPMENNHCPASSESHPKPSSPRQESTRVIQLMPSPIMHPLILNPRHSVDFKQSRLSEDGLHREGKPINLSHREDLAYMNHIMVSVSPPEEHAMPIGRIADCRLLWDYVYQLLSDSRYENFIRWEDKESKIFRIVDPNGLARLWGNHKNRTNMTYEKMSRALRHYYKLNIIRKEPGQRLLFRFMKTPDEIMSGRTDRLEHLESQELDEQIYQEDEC
ETV1, sequence (P50549 whole entry): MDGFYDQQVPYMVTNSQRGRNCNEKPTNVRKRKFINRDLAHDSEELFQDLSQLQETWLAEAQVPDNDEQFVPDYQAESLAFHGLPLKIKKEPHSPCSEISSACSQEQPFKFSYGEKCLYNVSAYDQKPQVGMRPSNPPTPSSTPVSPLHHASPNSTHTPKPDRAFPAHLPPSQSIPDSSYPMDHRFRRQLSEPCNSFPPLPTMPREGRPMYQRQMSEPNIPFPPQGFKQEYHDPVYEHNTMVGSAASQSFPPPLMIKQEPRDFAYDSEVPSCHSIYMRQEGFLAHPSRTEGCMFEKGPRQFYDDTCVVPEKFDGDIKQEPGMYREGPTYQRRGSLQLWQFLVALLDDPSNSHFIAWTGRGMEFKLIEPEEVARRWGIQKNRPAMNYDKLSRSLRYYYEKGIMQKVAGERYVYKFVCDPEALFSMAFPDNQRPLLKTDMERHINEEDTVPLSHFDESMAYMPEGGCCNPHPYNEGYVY
ETV5, sequence (P41161 whole entry): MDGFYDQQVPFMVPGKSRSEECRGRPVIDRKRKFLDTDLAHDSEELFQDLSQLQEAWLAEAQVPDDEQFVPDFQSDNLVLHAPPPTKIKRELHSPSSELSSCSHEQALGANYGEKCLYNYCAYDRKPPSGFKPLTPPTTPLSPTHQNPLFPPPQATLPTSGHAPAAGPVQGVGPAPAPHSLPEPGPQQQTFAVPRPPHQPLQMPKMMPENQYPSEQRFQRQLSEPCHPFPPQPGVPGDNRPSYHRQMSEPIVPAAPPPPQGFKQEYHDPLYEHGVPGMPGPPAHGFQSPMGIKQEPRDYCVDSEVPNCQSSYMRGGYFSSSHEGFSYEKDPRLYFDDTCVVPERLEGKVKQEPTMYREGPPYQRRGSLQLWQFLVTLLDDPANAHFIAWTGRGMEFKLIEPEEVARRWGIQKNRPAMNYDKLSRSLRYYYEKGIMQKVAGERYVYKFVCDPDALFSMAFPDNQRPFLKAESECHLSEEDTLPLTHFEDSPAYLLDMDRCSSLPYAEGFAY
ELF4, sequence (Q99607 whole entry): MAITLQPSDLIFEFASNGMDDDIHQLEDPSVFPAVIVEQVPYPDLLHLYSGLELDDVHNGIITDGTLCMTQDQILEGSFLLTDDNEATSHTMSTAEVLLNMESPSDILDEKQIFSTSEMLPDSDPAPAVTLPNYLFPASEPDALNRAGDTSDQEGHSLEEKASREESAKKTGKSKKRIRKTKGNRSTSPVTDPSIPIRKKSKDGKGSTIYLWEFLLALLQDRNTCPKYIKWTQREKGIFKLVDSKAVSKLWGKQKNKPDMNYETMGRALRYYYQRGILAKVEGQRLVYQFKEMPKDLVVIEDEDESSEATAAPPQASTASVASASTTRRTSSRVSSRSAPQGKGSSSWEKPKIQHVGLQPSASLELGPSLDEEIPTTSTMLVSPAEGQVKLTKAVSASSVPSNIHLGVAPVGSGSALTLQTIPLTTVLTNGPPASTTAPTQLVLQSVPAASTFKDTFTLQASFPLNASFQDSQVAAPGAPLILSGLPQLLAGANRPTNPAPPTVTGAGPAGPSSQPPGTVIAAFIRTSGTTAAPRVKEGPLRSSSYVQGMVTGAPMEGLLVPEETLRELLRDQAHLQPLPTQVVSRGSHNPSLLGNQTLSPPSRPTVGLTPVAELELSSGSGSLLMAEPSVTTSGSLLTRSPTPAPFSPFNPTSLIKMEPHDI
CRX, sequence (O43186 whole entry): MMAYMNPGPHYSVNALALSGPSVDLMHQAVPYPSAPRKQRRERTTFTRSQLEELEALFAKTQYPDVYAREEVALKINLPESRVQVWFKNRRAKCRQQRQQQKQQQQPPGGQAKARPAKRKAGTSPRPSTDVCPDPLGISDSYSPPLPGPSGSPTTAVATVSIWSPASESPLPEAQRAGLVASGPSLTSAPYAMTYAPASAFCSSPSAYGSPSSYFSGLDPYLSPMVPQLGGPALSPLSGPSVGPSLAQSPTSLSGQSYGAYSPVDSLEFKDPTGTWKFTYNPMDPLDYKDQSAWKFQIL

Sequence	binding signal [1]	binding signal [2]	binding signal [3]	binding signal [4]	binding signal [5]	binding signal [6]	binding signal [7]	binding signal [8]	binding signal [9]	binding signal [10]	binding signal [11]	binding signal [12]	binding signal [13]	binding signal [14]	binding signal [15]	binding signal [16]	binding signal [17]	binding signal [18]
CCAACT	1.27 fold enrichment (6-mer frequency, TF over GST control)	1.16 fold enrichment (6-mer frequency, TF over GST control)	1.02 fold enrichment (6-mer frequency, TF over GST control)	1.4 fold enrichment (6-mer frequency, TF over GST control)	1.29 fold enrichment (6-mer frequency, TF over GST control)	1.27 fold enrichment (6-mer frequency, TF over GST control)	1.11 fold enrichment (6-mer frequency, TF over GST control)	1.21 fold enrichment (6-mer frequency, TF over GST control)	1.01 fold enrichment (6-mer frequency, TF over GST control)	1.21 fold enrichment (6-mer frequency, TF over GST control)	1.13 fold enrichment (6-mer frequency, TF over GST control)	1.21 fold enrichment (6-mer frequency, TF over GST control)	1.24 fold enrichment (6-mer frequency, TF over GST control)	1.27 fold enrichment (6-mer frequency, TF over GST control)	1.2 fold enrichment (6-mer frequency, TF over GST control)	1.17 fold enrichment (6-mer frequency, TF over GST control)	1.17 fold enrichment (6-mer frequency, TF over GST control)	1.18 fold enrichment (6-mer frequency, TF over GST control)
TGACCC	1.46 fold enrichment (6-mer frequency, TF over GST control)	1.41 fold enrichment (6-mer frequency, TF over GST control)	1.1 fold enrichment (6-mer frequency, TF over GST control)	1.24 fold enrichment (6-mer frequency, TF over GST control)	1.48 fold enrichment (6-mer frequency, TF over GST control)	1.39 fold enrichment (6-mer frequency, TF over GST control)	1.56 fold enrichment (6-mer frequency, TF over GST control)	1.37 fold enrichment (6-mer frequency, TF over GST control)	1.13 fold enrichment (6-mer frequency, TF over GST control)	1.25 fold enrichment (6-mer frequency, TF over GST control)	1.4 fold enrichment (6-mer frequency, TF over GST control)	1.3 fold enrichment (6-mer frequency, TF over GST control)	1.38 fold enrichment (6-mer frequency, TF over GST control)	1.49 fold enrichment (6-mer frequency, TF over GST control)	1.4 fold enrichment (6-mer frequency, TF over GST control)	1.4 fold enrichment (6-mer frequency, TF over GST control)	1.39 fold enrichment (6-mer frequency, TF over GST control)	1.28 fold enrichment (6-mer frequency, TF over GST control)
